# Tested on: PvIESI-1 RRM domain (Plasmodium vivax PVP01_0939900 aa 896-1203, GST fusion)
# Assay: RBNS R-value (6-mer enrichment in protein-bound RNA vs input library) (ratio); higher = stronger binding preference; the methods of the paper give 50 / 100 / 500 nM protein instead
# Experimental: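 RNA Bind-n-Seq: recombinant GST-tagged IESI-1 RRM domain was incubated at room temperature with a random 40-nt in vitro transcribed RNA library at 250, 500 or 1000 nM protein. Bound RNA was pulled down on glutathione beads and sequenced. R-value is the enrichment of each 6-mer in the bound RNA relative to the input library. Each 6-mer sits inside the random 40-mer context, not as an isolated oligo. Values are replicate 1 only.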
sequence,measurement,setting,value
GAUGAU,RBNS R-value,protein concentration: 250 nM,3.86
same,RBNS R-value,protein concentration: 500 nM,4.13
same,RBNS R-value,protein concentration: 1000 nM,3.88
CGAUGA,RBNS R-value,protein concentration: 250 nM,2.37
same,RBNS R-value,protein concentration: 500 nM,2.7
same,RBNS R-value,protein concentration: 1000 nM,2.6
UGAUAA,RBNS R-value,protein concentration: 250 nM,2.82
same,RBNS R-value,protein concentration: 500 nM,3.29
same,RBNS R-value,protein concentration: 1000 nM,3.43
CUGAUA,RBNS R-value,protein concentration: 250 nM,2.42
same,RBNS R-value,protein concentration: 500 nM,2.81
same,RBNS R-value,protein concentration: 1000 nM,2.81
GUUGAU,RBNS R-value,protein concentration: 250 nM,2.7
same,RBNS R-value,protein concentration: 500 nM,2.98
same,RBNS R-value,protein concentration: 1000 nM,2.73
CUUGAU,RBNS R-value,protein concentration: 250 nM,3.23
same,RBNS R-value,protein concentration: 500 nM,3.65
same,RBNS R-value,protein concentration: 1000 nM,3.49
UUGAUU,RBNS R-value,protein concentration: 250 nM,4.5
same,RBNS R-value,protein concentration: 500 nM,4.73
same,RBNS R-value,protein concentration: 1000 nM,4.43
UGAUAU,RBNS R-value,protein concentration: 250 nM,2.45
same,RBNS R-value,protein concentration: 500 nM,2.79
same,RBNS R-value,protein concentration: 1000 nM,2.9
CCUUGA,RBNS R-value,protein concentration: 250 nM,1.7
same,RBNS R-value,protein concentration: 500 nM,1.88
same,RBNS R-value,protein concentration: 1000 nM,1.91
UGAUUA,RBNS R-value,protein concentration: 250 nM,3.86
same,RBNS R-value,protein concentration: 500 nM,4.25
same,RBNS R-value,protein concentration: 1000 nM,4.11
GUGAUG,RBNS R-value,protein concentration: 250 nM,3.26
same,RBNS R-value,protein concentration: 500 nM,3.57
same,RBNS R-value,protein concentration: 1000 nM,3.34
UGAUUG,RBNS R-value,protein concentration: 250 nM,3.56
same,RBNS R-value,protein concentration: 500 nM,3.76
same,RBNS R-value,protein concentration: 1000 nM,3.39
ACCCGA,RBNS R-value,protein concentration: 250 nM,1.44
same,RBNS R-value,protein concentration: 500 nM,1.74
same,RBNS R-value,protein concentration: 1000 nM,1.74

# Reference: the supplement of paper PMC13392028
